Pf growth 48h: Primary qHTS for delayed death inhibitors of the malarial parasite plastid, 48 hour incubation | 310,000 compounds, 5.9% hits | Potency, µM (top dose mostly 28.7 µM), inactives show at the top dose activity change, negative = inhibition, actives largely listed as inhibitors | AID 504832, 2011 | P. falciparum luciferase growth in erythrocytes, 48 h; further: potency means the concentration at half of the fitted maximal effect; on the % scale 0 is the no-effect control and ±100 the full control effect
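Luciferase-expressing P. falciparum in infected erythrocytes (2% hematocrit, 0.1% parasitemia final) in RPMI 1640/0.5% Albumax were exposed to compound for 48 hours at 37 C, 5% CO2; growth read as luminescence.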
AMA1 RON2 block: qHTS for Inhibitors of AMA1-RON; Towards Development of Antimalarial Drug Lead: Primary Screen; 360,000 compounds, 0.2% hits; Potency, µM (highest dose often 58.2 µM), for inactives: top-dose activity change, negative = inhibition, usual class: inhibitors; AlphaScreen AMA1-biotinylated RON2 peptide binding; AID 720542, 2013; Plasmodium falciparum AMA1 (3D7) - RON2 peptide interaction;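 further: potency means the concentration at half of the fitted maximal effect; 0% = vehicle wells and -100% = peptide control; nearly all actives have a fitted effect of over 45% in size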
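AMA1 (3D7) with his tag at 25 nM final met compounds first, then biotinylated RON2 peptide at 25 nM; detection used donor plus acceptor beads, 10 µg/mL apiece, read by AlphaScreen after 30 min at room temperature.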
SARS PLP yeast: qHTS of Yeast-based Assay for SARS-CoV PLP; 330,000 compounds, 0.19% hits; S. cerevisiae expressing SARS-CoV PLpro, growth rescue; Potency, µM (titrated, usually from 32.9 µM), for inactives: at the top dose activity, positive = growth rescue, hits mostly activators; AID 485353, 2010; calls by dose curve; further: potency means the concentration at half of the fitted maximal effect; 0% is about no effect; nearly all actives have a fitted effect of over 55% in size
Cycloheximide cs: Cycloheximide Counterscreen for Small Molecule Inhibitors of Shiga Toxin. cell reporter, cycloheximide protein synthesis inhibition counterscreen. max response, %. 300,000 compounds, 12% hits. AID 2314, 2010; in the data active means max response mostly above about 13%, no sharp cut-off; inactive means mostly below about 14%; further: read at 38.3 µM for the half of the compounds with a filed dose; 0% is about no effect
Shiga toxin inh: A qHTS for Small Molecule Inhibitors of Shiga Toxin; Vero cells, Shiga toxin protein synthesis inhibition reporter; inhibition, % at 38.7 µM; 290,000 compounds, 9.2% hits; in the data active means inhibition mostly above about 28%, no sharp cut-off; inactive means mostly below about 43%; further: 0% is about no effect
Pf growth 96h: Primary qHTS for delayed death inhibitors of the malarial parasite plastid, 96 hour incubation; 320,000 compounds, 6.9% hits; P. falciparum luciferase reporter growth, 96 h; Potency, µM (doses to about 28.7 µM), without a hit: at the top dose activity change, negative = inhibition, hits mostly inhibitors; further: potency means the concentration at half of the fitted maximal effect; on the % scale 0 is the no-effect control and ±100 the full control effect
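P. falciparum expressing integrated firefly luciferase, in erythrocytes at 2% hematocrit, 0.05% parasitemia, incubated with compounds 96 h at 37 C, 5% CO2. Growth inhibition read as loss of luminescence; two-generation exposure targets delayed-death apicoplast inhibitors.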
An asterisk follows results filed as active; ? = inconclusive; . = not tested or not shown; [ ] = dose if it differs, or a comment. Sampled rows, rich in hits. Any-hit rate of the full collection: about 19%. Unless noted, the call rests on the fitted dose curve; in most records, active means well fitted curve in the direction sought with a large enough effect; inconclusive means small, poorly fitted or top-dose-only effect, or another doubt; inactive means no such curve, though single readings can be large; an effect the other way counts as inactive or inconclusive.

SMILES | Pf growth 48h | AMA1 RON2 block | SARS PLP yeast | Cycloheximide cs | Shiga toxin inh | Pf growth 96h
COc1cc(/C=C/C(=O)OCC(=O)NCCc2ccc(S(N)(=O)=O)cc2)ccc1OCC#N | -22.5% | -4.5% | -0.9% | . | . | -33.0%
Cc1cccc(NC(=O)CN2C(=O)N/C(=C\c3ccccc3OCc3ccc(C(=O)O)cc3)C2=O)c1 | -16.6% | 4.1% | -2.3% | -1.0 | -13.1 | 13.8%
CC(C)c1nnc(NC(=O)CCC(=O)NCC2CCCO2)s1 (stereo not given) | 3.5% | -7.9% | 0.1% | -2.1 | 15.5 | 2.08µM*
CCOC(=O)c1ccc2ncc(C(=O)OCC)c(Nc3ccc(N4CCOCC4)cc3)c2c1 | ? | ? | 9.3% | -0.4 | -6.4 | ?
Nc1ccccc1S(N)(=O)=O | 2.0% | 0.0% | . | . | . | 4.0%
CCC1CCc2sc(C(=O)OCC(=O)N(CCOC)c3c(N)n(Cc4ccccc4)c(=O)[nH]c3=O)cc2C1 (stereo not given) | ? | 8.7% | 0.8% | . | . | 10.4µM*
FC(F)(F)c1nnc2ccc(-n3ccnc3)nn12 | . | -1.0% | -1.0% | -7.0 | -14.9 | 4.2%
COc1ccc(C(=O)Nc2cc(-c3nn4c(C)nnc4s3)ccc2C)cc1 | . | 17.2% | 5.5% | -0.8 | 19.8 | ?
O=C(CCC(=O)c1ccc(F)cc1)Nc1ccccc1Cl | 47.4% | -5.1% | -5.1% | 16.6 | 35.9* | ?
COc1ccccc1C(=O)NCCn1ccc2ccccc21 | ? | -6.3% | -1.5% | -0.3 | 66.4 | 55.6%
O=c1c2c(nc3n1CCS3)c1cc(F)ccc1n2Cc1cc(=O)n2cc(Cl)ccc2n1 | ? | -14.9% | -0.4% | -3.8 | 12.5 | 1.85µM*
C=C1C(=O)[C@]23[C@H](O)[C@H]1CC[C@H]2[C@@]12COC3(O)[C@H](O)[C@@H]1C(C)(C)CC[C@@H]2O | . | . | . | -5.4 | -14.6 | .
CCOC(=O)c1cc(-c2ccc(OC)cc2)nn1-c1ccccc1C(=O)O | 0.9% | -2.3% | 0.3% | -1.1 | 14.2 | 26.4%
CC[C@H](C)[C@H](NC(=O)[C@H](C)NC(=O)[C@H](CC(=O)O)NC(=O)[C@H](CO)NC(=O)[C@@H](N)Cc1cnc[nH]1)C(=O)N[C@@H](Cc1ccccc1)C(=O)N[C@H](C(=O)N[C@@H](CCC(N)=O)C(=O)N[C@@H](CCC(N)=O)C(=O)N[C@@H](Cc1ccc(O)cc1)C(=O)N[C@@H](CO)C(=O)N[C@@H](CCCCN)C(=O)N[C@@H](CC(C)C)C(=O)N[C@@H](CC(C)C)C(=O)N[C@@H](C)C(=O)N[C@@H](CCCCN)C(=O)N[C@@H](CC(C)C)C(=O)N[C@@H](C)C(=O)N[C@@H](CC(C)C)C(=O)N[C@@H](CCC(N)=O)C(=O)N[C@@H](CCCCN)C(=O)N[C@@H](Cc1ccc(O)cc1)C(=O)N[C@@H](CC(C)C)C(=O)N[C@@H](C)C(=O)N[C@@H](CO)C(=O)N[C@H](C(=O)N[C@@H](CC(C)C)C(=O)NCC(=O)N[C@@H](CO)C(=O)N[C@@H](CCCNC(=N)N)C(=O)N[C@H](C(=O)N[C@@H](CO)C(=O)N1CCC[C@H]1C(=O)N1CCC[C@H]1C(=O)N1CCC[C@H]1C(N)=O)[C@@H](C)O)[C@@H](C)CC)[C@@H](C)O | . | . | . | -4.4 | -11.5 | .
O=C(NCc1ccccc1)N1CCOCC1 | 8.1% | -12.6% | 0.8% | -2.1 | -9.8 | -2.2%
Cc1cnc(C(=O)Nc2ccc(F)c(F)c2)cn1 | 131.0% | 11.4% | -10.1% | 20.7* | 55.4* | -7.9%
COC(=O)c1ccc(-c2nc3cc(Cl)c(N)cc3s2)cc1 | 218.5% | -13.8% | 4.1% | 48.1* | 106.3* | 343.3%
CC1CC(C)CN(C(=O)CSc2nnc(-c3ccco3)o2)C1 (stereo not given) | -15.3% | 1.8% | 6.4% | 13.1* | 47.3 | ?
CC(C)NC(=O)CCCc1ccccc1 | 51.2% | 13.9% | 5.6% | 26.7* | 58.2* | -15.1%
Cc1ccc(S(=O)(=O)NCCCCCCNS(=O)(=O)c2ccc(C)cc2)cc1 | . | -1.4% | . | . | . | .
Cc1ccc(S(=O)(=O)N2CCCCC2)cc1NC(=O)c1ccc2ccccc2n1 | -3.7% | -6.3% | -17.4% | 45.6* | 47.4* | 0.0%
COc1cc2c(cc1OC)CN(C(=S)NC(=O)c1ccccc1)CC2 | -17.1% | 26.2% | -0.6% | 1.3 | -3.1 | ?
Nc1ncnc2c1ncn2[C@@H]1O[C@H](C(=O)NCC2CCN(Cc3ccccc3)CC2)[C@@H](O)[C@H]1O | . | 4.1% | . | . | . | .
O=C1NC[C@@H](CCCCN2C[C@H](Cc3ccc(O)cc3)N(Cc3ccccc3)C(=O)C2=O)N(CCC2CCCCC2)C1=O | . | -1.6% | . | . | . | .
O=C(O)CSc1nnc2c(n1)[nH]c1ccccc12 | 10.6% | 10.2% | -3.6% | 17.9 | 18.3 | 42.6%
SMILES | Pf growth 48h | AMA1 RON2 block | SARS PLP yeast | Cycloheximide cs | Shiga toxin inh | Pf growth 96h
O=C(Nc1ccc(F)cc1F)c1cc(Cl)sc1Cl | . | -6.0% | 0.9% | 30.0* | 85.9 | 11.0%
Cc1ccc(C(=O)N2CCN(c3ccc(NC(=O)COc4ccccc4C)cc3)CC2)cc1 | 8.28µM* | -26.6% | -0.1% | 8.6 | -10.3 | ?
CC(NCCN(C)C)C(=O)C12CC3CC(CC(C3)C1)C2 (stereo not given) | ? | 33.4% | -0.7% | 0.8 | 22.3 | 5.86µM*
S=c1[nH]nc(-c2cccc(Cl)c2)n1/N=C/c1ccc(-c2ccccc2Br)o1 | 10.4µM* | 51.7% | -1.3% | -1.9 | 30.9 | ?
COc1ccc(CN2C(=O)CSC2c2ccccn2)cc1 (stereo not given) | 3.5% | 17.7% | 0.3% | -2.9 | 10.9 | ?
Cc1nn(CCc2nn[nH]n2)c2nc(-c3ccc(C4CCCCC4)cc3)cc(C(F)(F)F)c12 | 5.22µM* | 43.4% | -0.7% | 0.9 | -7.6 | ?
Cc1cc(NC(=O)NC(C(F)(F)F)C(F)(F)F)no1 | -22.1% | 11.8% | 0.2% | -2.6 | 8.0 | 2.4%
COc1ccc(C(=O)Nc2ccc(F)cc2F)cc1OC | 30.7% | 17.6% | 5.1% | 12.8 | -13.4 | ?
O=C(Nc1ccc(N2CCCCC2)cc1)c1ccc2c(c1)OCCO2 | . | -21.4% | 0.2% | 34.9* | 75.4* | 106.8%
O=C(Nc1ccccc1)N1CCC(c2nc(-c3ccc(S(=O)(=O)N4CCOCC4)cc3)no2)CC1 | ? | -6.3% | 0.1% | -0.7 | -10.2 | 8.28µM*
CC1Sc2ccc(S(=O)(=O)N3CCN(c4ccccc4)CC3)cc2NC1=O (stereo not given) | -9.8% | -4.5% | 4.7% | -2.3 | -8.2 | ?
O=C1CC(c2c[nH]c3ccccc23)C(=O)N1c1ccccc1 (stereo not given) | 11.0% | 5.0% | 5.7% | -2.3 | 18.0 | 7.38µM*
COc1cc(C(C)=O)ccc1OCC(=O)Nc1cc(S(=O)(=O)N2CCOCC2)ccc1N1CCCC1 | . | 6.2% | . | . | . | .
Cc1c(C(=O)N/N=C/c2cccs2)nc2ccccn12 | 29.6% | 20.2% | -12.4% | -3.8 | 2.6 | 65.1%
Cc1cc2c(cc1C)/C(=N/NC(=O)c1ccccn1)CCC2 | 88.3% | 48.7% | -0.7% | 53.2* | 48.8* | ?
O=C(COc1cccc(NC(=O)c2ccccc2)c1)c1ccc(F)cc1 | 9.4% | -4.3% | 12.9% | -2.8 | 2.6 | -10.4%
O=C(Nc1ccc(N2CCOCC2)cc1)c1ccc([N+](=O)[O-])cc1 | 54.9% | -9.0% | 1.7% | 28.0* | 84.5* | -0.8%
O=C(/C=C/c1ccccc1[N+](=O)[O-])NCCc1ccc(F)cc1 | -5.9%[5.75 µM] | -3.0% | -0.2% | 23.9* | 69.4 | 36.7%
Cn1c(CN2CCCCC2)nc2cc([N+](=O)[O-])ccc21 | -65.1% | -6.9% | 0.2% | 4.4 | 20.2 | 62.2%
Cc1oc(-c2ccccc2Cl)nc1CSCC(=O)NC1CC1 | ? | 5.0% | -0.5% | -1.5 | 10.6 | ?
COCc1c(C(=O)NCc2ccccc2CN2CCCC2)oc2ccccc12 | ? | 0.0% | 10.2% | . | . | 9.28µM*
